Screening data as filed in PubChem.
CYP2C9 act – activators of human CYP2C9; recombinant CYP2C9, luciferin-H conversion, luminescence; active compounds read high; factor 1 = untreated enzyme, 0 = blocked; activation factor at 5 µM; 1.4% of 96,000 active; AID 1024;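 active means activation factor of 2 or more for CYP2C9 at a 5 µM dose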;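 further: 0 = sulfaphenazole-blocked wells and 1 = vehicle-only wells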
Target sequence (P11712 whole entry, looked up): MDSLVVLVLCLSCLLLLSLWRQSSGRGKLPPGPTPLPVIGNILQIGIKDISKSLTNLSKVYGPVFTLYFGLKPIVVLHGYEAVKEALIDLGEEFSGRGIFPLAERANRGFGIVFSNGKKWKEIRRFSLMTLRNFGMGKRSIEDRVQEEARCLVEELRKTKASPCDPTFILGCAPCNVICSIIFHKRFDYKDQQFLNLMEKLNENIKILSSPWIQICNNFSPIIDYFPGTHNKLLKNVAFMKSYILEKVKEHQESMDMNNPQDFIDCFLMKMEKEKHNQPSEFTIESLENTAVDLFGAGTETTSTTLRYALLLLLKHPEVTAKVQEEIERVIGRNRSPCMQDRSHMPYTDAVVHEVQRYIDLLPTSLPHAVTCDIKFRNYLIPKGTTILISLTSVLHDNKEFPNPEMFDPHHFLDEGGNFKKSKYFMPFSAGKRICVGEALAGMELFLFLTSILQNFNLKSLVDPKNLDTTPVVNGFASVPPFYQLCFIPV
CYP2C19 inhib – inhibitors of human CYP2C19; P33261; 21% of 96,000 active; AID 778; inhibition, % at 5 µM; CYP2C19 Supersomes, luciferin-H EGE luminescence, 30 min;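 active means CYP2C19 inhibition above a set limit at 5 µM in the primary screen, cut at about 50% in these data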;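 further: plate controls were negative control wells for no effect and 2.5 mM tranylcypromine positive control for full effect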
CYP2C19 act – increases human CYP2C19 enzyme activity | 96,000 tested, under 10 active | activation factor at 5 µM | recombinant CYP2C19, luciferin-H EGE luminescence; active compounds read high; 0 = fully inhibited enzyme, 1 = untreated enzyme;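 active means activation factor of at least 2 at 5 µM in the primary screen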;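 further: 0 = wells with 2.5 mM tranylcypromine and 1 = vehicle-only wells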
CYP2C9 inh – human CYP2C9 inhibition. P11712. CYP2C9 Supersomes, luciferin-H conversion, luminescence. inhibition, % at 5 µM. 20% of 96,000 active;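 active means blocking of liver enzyme CYP2C9 beyond about 50% at 5 µM, limit read from the data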
Cav3 T inh – human Cav3.2 channel inhibition, primary screen; AID 449739; 4% of 100,000 active; Cav3.2-expressing cells, Fluo-4 calcium fluorescence FDSS; active compounds read low; B-score at 10 µM; O95180;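 active means single-dose well whose peak fluorescence ratio is a statistical outlier from its plate by either plate-standardised score or position-corrected B-score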
The depositor's hits bear a star; . = no result given. Hits are enriched below; roughly 27% of the tested compounds scored in any of these assays.

SMILES | CYP2C9 act | CYP2C19 inhib | CYP2C19 act | CYP2C9 inh | Cav3 T inh
CCN(CC)CC(=O)N1N=C(c2cccs2)CC1c1ccco1 (stereo not drawn) | 1 | 4.3 | 1 | 3.0 | 0.884
COc1cc2c(cc1OC)C(C(=O)N1CCN(c3ccccn3)CC1)C(c1cccs1)N(C)C2=O (stereo not drawn) | 0.9 | 2.0 | 1 | 9.3 | .
O=C(NC1CCCc2ccccc21)c1cncc(Br)c1 (stereo not drawn) | 0.9 | 18.5 | 0.8 | 10.9 | 1.41
N#Cc1ccc(CSc2nnc(COc3ccccc3)n2-c2ccccc2)cc1 | 0.3 | 76.3* | 0.2 | 66.7* | -0.763
CCOC(=O)c1ccc(NCc2nc3ccccc3[nH]2)cc1 | 0.3 | 14.7 | 0.9 | 65.3* | -0.134
CCCCn1c2c(c(=O)n(C)c1=O)C(CC(=O)OCC(=O)Nc1cccc(C(F)(F)F)c1)C(=O)N2 (stereo not drawn) | 0.1 | 37.0 | 0.6 | 86.4* | 0.131
O=C(NCN1C(=O)C2C3C=CC(C3)C2C1=O)OC1CCCCC1 (stereo not drawn) | 0.9 | 25.0 | 0.8 | 5.5 | 0.47
CCn1nc(C(=O)OC2CCOC2=O)c2ccccc2c1=O (stereo not drawn) | 0.8 | 4.8 | 1 | 17.0 | 0.426
CC(=O)c1c(C)[nH]c(C(=O)N2c3ccccc3CC2C)c1C (stereo not drawn) | 0.2 | 77.3* | 0.2 | 78.0* | 0.132
CC(C)C[C@H](NC(=O)OC(C)(C)C)c1nnc(SCc2ccccc2)o1 | 0.4 | 73.9* | 0.3 | 64.8* | -4.81*
O=C(CCCOc1ccc(Cl)cc1Cl)n1nnc2ccccc21 | . | . | . | . | -0.0277
CC1CCCN(Cc2nc3c(c(=O)n(C)c(=O)n3C)n2CCCc2ccccc2)C1 (stereo not drawn) | 0.4 | 10.7 | 0.9 | 62.1* | -2.7
Cn1c(SCC(=O)NCc2ccco2)nnc1-c1c[nH]c2ccccc12 | 0.6 | 51.9* | 0.5 | 37.5 | 0.219
COc1ccc(NC2=C(C(C)=O)C(c3ccc(OC)c(OC)c3)C(C(C)=O)C(C)(O)C2)cc1 (stereo not drawn) | . | . | . | . | 0.891
COc1ccc(C2CCCN2C(=O)Nc2ccccc2)cc1OC (stereo not drawn) | 1.4 | 71.5* | 0.3 | -36.7 | -0.0335
CCOC(=O)c1sc(NC(=O)c2cc(-c3ccccc3C)nc3ccccc23)c(C#N)c1C | 0.5 | 4.0 | 1 | 54.8* | -6.8*
CSC1=C(C#N)C(c2ccc3c(c2)OCO3)C2=C(CCCC2=O)N1 (stereo not drawn) | . | . | . | . | -0.0515
CCOC(=O)C1=C(N)N(c2ccccc2Oc2ccccc2)C(=O)C1 | 0.4 | 78.4* | 0.2 | 64.8* | 1.38
COc1ccccc1N1CCN(CC(O)c2ccc3cc[nH]c3c2)CC1 (stereo not drawn) | 0.9 | 26.4 | 0.7 | 7.1 | -5.56*
CCCCC(=O)Nc1ccc(C(=O)NNC(=O)c2ccccc2Br)cc1 | 1 | -15.4 | 1.2 | 2.3 | 0.091
CCOC(=O)/C(C#N)=C/c1cc(C)n(-c2ccc(Br)cc2)c1C | 1 | -6.1 | 1.1 | 0.7 | .
CCN=C1SC(CC(=O)Nc2ccccc2)C(=O)N1CC (stereo not drawn) | 1 | 34.0 | 0.7 | -0.7 | 0.283
COCCOC(=O)C1=C(C)NC2=C(C(=O)CC(C)(C)C2)C1c1ccc2c(c1)OCO2 (stereo not drawn) | 0.2 | 90.1* | 0.1 | 81.9* | 0.828
COc1ccc(F)cc1S(=O)(=O)NC1CCCC1 | 0.7 | 80.1* | 0.2 | 31.8 | -0.281
CCSc1nnc(NC(=O)CSc2nc(C)cc(C)n2)s1 | 0.6 | 60.9* | 0.4 | 38.9 | 0.533
SMILES | CYP2C9 act | CYP2C19 inhib | CYP2C19 act | CYP2C9 inh | Cav3 T inh
Cn1c(CN2CCOCC2)c(C#N)c2ccccc21 | 1.8 | 88.2* | 0.1 | -78.7 | 0.373
O=C(Nc1nnc(C23CC4CC(CC(C4)C2)C3)s1)c1ccc(N2C(=O)CCC2=O)cc1 | 0.9 | -5.4 | 1.1 | 5.6 | 0.00997
O=C(CCCc1ccccc1)N1CCN(c2ccc([N+](=O)[O-])cc2)CC1 | 0.8 | 6.2 | 0.9 | 16.6 | -0.0192
COCCCNC(=O)c1cn(Cc2c(F)cccc2Cl)nn1 | 0.8 | 13.6 | 0.9 | 16.6 | 0.476
CCOc1ccc(C(CC(=O)O)NC(=O)c2ccco2)cc1OC (stereo not drawn) | 1.2 | -10.7 | 1.1 | -15.5 | 0.15
CSC(=NCc1cccnc1)NS(=O)(=O)c1cccs1 | 0.9 | 65.0* | 0.3 | 13.1 | -0.257
CC1(C)CC(=O)C(C=NC(CCC(N)=O)C(=O)O)=C(O)C1 (stereo not drawn) | 1 | -10.2 | 1.1 | 0.5 | 0.00934
Cc1nn(Cc2ccccc2Cl)c(C)c1NC(=O)C1C2CCC(O2)C1C(=O)O (stereo not drawn) | 0.7 | 94.1* | 0.1 | 27.4 | -0.0435
CCOC(=O)C1=C(Cc2ccc(OC)cc2)C(=O)c2ccccc2C1=O | 0.5 | 56.5* | 0.4 | 54.6* | .
CCn1cc([N+](=O)[O-])c(C(=O)N2N=C3/C(=C/c4cccs4)CCCC3C2c2cccs2)n1 (stereo not drawn) | . | . | . | . | -2.45
COc1ccc(N2C(=O)CC(n3c(CCCCO)nc4ccccc43)C2=O)cc1 (stereo not drawn) | 1 | -2.2 | 1 | -1.9 | .
COC(=O)C1=CN(C2CC2)C=C(C(=O)OC)C1c1ccccc1OC | 0.3 | 70.0* | 0.3 | 65.8* | -0.59
CCOc1ccc(C(=O)Nc2ccccc2N2CCOCC2)cc1 | 1 | 17.7 | 0.8 | -1.3 | -0.383
Cc1ccc(-c2nnc(Nc3ccccc3)c3ccccc23)cc1S(=O)(=O)NCC1CCCO1 (stereo not drawn) | 0.4 | 56.2* | 0.4 | 64.5* | -3.98
Cn1cc(SCC(=O)N2CCCc3ccccc32)c2ccccc21 | 0.8 | 98.3* | 0 | 18.0 | -3.8
Cc1ccc(OCC(=O)N2CCN(c3nnc(-c4ccc(C)cc4)c4ccccc34)CC2)cc1 | 0.1 | 88.1* | 0.1 | 92.0* | -7.45*
Cc1ccc(S(=O)(=O)NCCC(=O)NC2CCCC2)cc1 | 2.5* | 13.1 | 0.9 | -148.3 | .
CSc1ccccc1NC(=O)CN(C1CCCCC1)S(C)(=O)=O | 0.1 | 92.9* | 0.1 | 90.0* | 0.714
CCCCn1c(SCC(=O)Nc2cccc(C)n2)nnc1-c1ccco1 | 0 | 86.8* | 0.1 | 96.5* | 0.177
O=C(Nc1nccs1)C(NS(=O)(=O)c1ccc(Br)s1)c1ccccc1 (stereo not drawn) | 0.4 | 37.7 | 0.6 | 62.3* | -5.76*
Cc1noc(/C=C/N(C)C)c1S(=O)(=O)N(C)CC(=O)N1CCc2ccccc21 | 0.6 | 4.5 | 1 | 39.1 | 1.18
COc1ccc(S(=O)(=O)NC2CCCCC2)cc1C | 3* | 60.0* | 0.4 | -201.6 | 0.036
COC(=O)CSc1nc2sc3c(c2c(=O)n1-c1ccccc1)CCN(C)C3 | 0.9 | 32.5 | 0.7 | 6.1 | 0.268
COCc1nnc(NS(=O)(=O)c2ccccc2)s1 | 0.7 | -12.0 | 1.1 | 30.8 | -0.354
CCOc1cccc(/C(O)=C2/C(=O)C(=O)N(Cc3cccnc3)C2c2ccco2)c1 (stereo not drawn) | 0.3 | 5.6 | 0.9 | 65.3* | 1.2
c1ccc(-c2onc3c2CCCC3)cc1 | 1 | 57.8* | 0.4 | -2.9 | 0.347
O=S(=O)(Nc1ccc(S(=O)(=O)N2CCCCC2)cc1)c1ccc(Br)s1 | 0 | 17.6 | 0.8 | 95.5* | -5.42*
